# Measurements taken from PubChem BioAssay (EPA / NIEHS).
# Values joined by “and” are separate entries in the source; they are usually repeats but may differ in a detail not shown here. Equal values may be shown once. Active and inactive are the calls of the source. Rule for the calls: active = hit-call score of the fitted dose curve at least 0.9, where 1 is the maximum; inactive = score below 0.9.
# Read-out: Monocyte Chemoattractant Protein-1 (MCP1), CCL2 (gene 6347)
# Assay: BSK_SAg_MCP1: BioMAP Diversity Plus: SAg Assay for Monocyte Chemoattractant Protein-1 (MCP1) Biomarker Activity (AID 2283090)
# Settings: primary human HUVEC with PBMC; actives raise or lower the signal
# Procedure, shortened: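 MCP-1 levels in the endothelial–PBMC SAg co-culture were quantified by ELISA at 24 h post-dosing; both increases and decreases versus DMSO scored. Cytotoxicity monitored by SRB total protein in parallel cultures.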
# E-selectin (Homo sapiens), sequence (P16581 whole entry, looked up): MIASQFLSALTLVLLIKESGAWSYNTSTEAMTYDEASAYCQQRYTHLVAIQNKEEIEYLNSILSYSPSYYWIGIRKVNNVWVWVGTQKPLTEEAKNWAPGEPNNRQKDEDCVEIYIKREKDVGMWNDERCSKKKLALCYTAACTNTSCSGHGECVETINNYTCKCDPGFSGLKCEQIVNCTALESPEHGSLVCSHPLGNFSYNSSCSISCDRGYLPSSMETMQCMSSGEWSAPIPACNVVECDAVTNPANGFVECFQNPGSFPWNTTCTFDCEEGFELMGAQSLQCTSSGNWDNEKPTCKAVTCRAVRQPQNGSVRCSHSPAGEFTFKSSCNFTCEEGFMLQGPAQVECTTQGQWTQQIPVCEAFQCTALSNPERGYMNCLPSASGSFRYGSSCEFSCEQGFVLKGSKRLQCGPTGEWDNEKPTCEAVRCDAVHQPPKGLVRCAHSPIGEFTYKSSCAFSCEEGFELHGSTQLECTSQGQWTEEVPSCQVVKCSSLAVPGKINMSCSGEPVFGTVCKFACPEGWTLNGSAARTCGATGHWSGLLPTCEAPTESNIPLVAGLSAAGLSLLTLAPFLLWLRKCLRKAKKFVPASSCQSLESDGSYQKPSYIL
SMILES,outcome,AC50
CCN(Cc1c(F)cccc1Cl)c1c([N+](=O)[O-])cc(C(F)(F)F)cc1[N+](=O)[O-],inactive,
C#CCOC(=O)[C@@H](C)Oc1ccc(Oc2ncc(Cl)cc2F)cc1,inactive,
CN(C)C(=O)Nc1ccc(Cl)c(Cl)c1,inactive,
CC(C)(C)[C@@H](O)[C@@H](Cc1ccc(Cl)cc1)n1cncn1,inactive,
CCCCCCC(C)OC(=O)COc1nc(F)c(Cl)c(N)c1Cl (centres undefined),,29.8 µM (active)
CCOC(=O)NCCOc1ccc(Oc2ccccc2)cc1,,26.9 µM (active)
CC(=O)[C@H]1CC[C@H]2[C@@H]3CCC4=CC(=O)CC[C@]4(C)[C@H]3CC[C@]12C,inactive,
c1ccc2[nH]c(-c3cscn3)nc2c1,inactive,
S=C([S-])NCCNC(=S)[S-].[Mn+2],,30.3 µM (active)
CCCCCOC(=O)COc1cc(N2C(=O)C3=C(CCCC3)C2=O)c(F)cc1Cl,inactive,

# Read-out: E-selectin (Homo sapiens) (UniProt P16581)
# Assay: BSK_SAg_Eselectin: BioMAP Diversity Plus: SAg Assay for Eselectin Biomarker Activity (AID 2283091)
# Settings: primary human HUVEC with PBMC; actives raise or lower the signal
# Procedure, shortened: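 Primary human endothelial cells and peripheral blood mononuclear cells were co-cultured and exposed to chemical for 24 hours. E-selectin levels were then quantified by ELISA, with bidirectional curve fitting normalised to DMSO controls.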
SMILES,AC50,outcome
CCOC(=O)C(C)Oc1ccc(Oc2nc3ccc(Cl)cc3o2)cc1 (centres undefined),20 µM (active),
Cc1nn(C)c(Oc2ccccc2)c1C=NOCc1ccc(C(=O)OC(C)(C)C)cc1,4.27 µM (active),
O=C(O)c1ccccc1,,inactive
CCCCOC(=O)C(C)Oc1ccc(Oc2ccc(C(F)(F)F)cn2)cc1 (centres undefined),,inactive
CC1(C)C(C=C(Cl)Cl)C1C(=O)OCc1cccc(Oc2ccccc2)c1 (centres undefined),,inactive
COc1nc(C)nc(NC(=O)NS(=O)(=O)c2ccccc2OCCCl)n1,,inactive
COC(=O)c1c(Cl)nn(C)c1S(=O)(=O)NC(=O)Nc1nc(OC)cc(OC)n1,,inactive
CSC(=O)c1cccc2nnsc12,,inactive
CCOC(=O)[C@H](C)Oc1ccc(Oc2nc3ccc(Cl)cc3o2)cc1,,inactive
CCCOC(=O)c1ccc(C(=O)OCCC)nc1,,inactive
CCC(O)=C1C(=O)CC(C(=O)O)CC1=O (centres undefined),,inactive
C#C[C@]1(O)CC[C@H]2[C@@H]3CCC4=CC(=O)CC[C@@H]4[C@H]3CC[C@@]21CC,,inactive
CCCCOC(=O)[C@@H](C)Oc1ccc(Oc2ccc(C(F)(F)F)cn2)cc1,,inactive
CCCN(CCC)c1c([N+](=O)[O-])cc(C(F)(F)F)c(N)c1[N+](=O)[O-],29.3 µM (active),
CCNc1nc(N)nc(Cl)n1,,inactive
CC(C)CCCCCCc1ccc(O)cc1,9.34 µM (active),
COC(=O)c1ccccc1S(=O)(=O)NC(=O)Nc1nc(OC(F)F)cc(OC(F)F)n1,,inactive
CCCCC(CC)COC(=O)c1ccccc1C(=O)O (centres undefined),,inactive
N#CSCSc1nc2ccccc2s1,5.69 µM (active) and 8.52 µM (active),
CCN(Cc1c(F)cccc1Cl)c1c([N+](=O)[O-])cc(C(F)(F)F)cc1[N+](=O)[O-],,inactive
C#CCOC(=O)[C@@H](C)Oc1ccc(Oc2ncc(Cl)cc2F)cc1,,inactive
Oc1ccc(C(c2ccc(O)cc2)C(Cl)(Cl)Cl)cc1,10.6 µM (active),
CN(C)C(=O)Nc1ccc(Cl)c(Cl)c1,,inactive
CC(C)(C)[C@@H](O)[C@@H](Cc1ccc(Cl)cc1)n1cncn1,8.51 µM (active),
CCCCCCC(C)OC(=O)COc1nc(F)c(Cl)c(N)c1Cl (centres undefined),33 µM (active),
CCOC(=O)NCCOc1ccc(Oc2ccccc2)cc1,31.8 µM (active),
CC(=O)[C@H]1CC[C@H]2[C@@H]3CCC4=CC(=O)CC[C@]4(C)[C@H]3CC[C@]12C,1.01 µM (active),
c1ccc2[nH]c(-c3cscn3)nc2c1,,inactive
CCCCCOC(=O)COc1cc(N2C(=O)C3=C(CCCC3)C2=O)c(F)cc1Cl,15.8 µM (active),
